The values below come from PMC7862700, “An all-to-all approach to the identification of sequence-specific readers for epigenetic DNA modifications on cytosine”.

Common to all, as to assay: DAPPL (digital affinity profiling via proximity ligation, sequencing); 10 mM Tris-HCl pH 7.5, 50 mM NaCl, 1 mM DTT, 4% glycerol, room temperature, 30 min; GST-TFs on glutathione beads, 16-mer random dsDNA library, 0.1% formaldehyde crosslink after washing; high values mean tight binding
One test concerns the target T1, FLI1 (Homo sapiens, UniProt Q01543 1-452).
T1 sequence: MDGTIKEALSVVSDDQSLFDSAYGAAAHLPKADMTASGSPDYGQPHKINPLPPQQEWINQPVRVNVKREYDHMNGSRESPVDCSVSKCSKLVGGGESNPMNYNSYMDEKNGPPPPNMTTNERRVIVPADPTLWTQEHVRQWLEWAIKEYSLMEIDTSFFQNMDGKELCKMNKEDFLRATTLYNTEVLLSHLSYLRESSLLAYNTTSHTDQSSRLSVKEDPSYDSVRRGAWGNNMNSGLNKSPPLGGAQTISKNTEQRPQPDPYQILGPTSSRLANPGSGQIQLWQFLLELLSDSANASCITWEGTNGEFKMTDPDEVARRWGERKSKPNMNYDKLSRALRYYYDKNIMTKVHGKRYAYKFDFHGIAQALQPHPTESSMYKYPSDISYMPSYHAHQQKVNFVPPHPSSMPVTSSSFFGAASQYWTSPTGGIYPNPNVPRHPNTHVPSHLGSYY
Particulars: protein: recombinant; tags: N-terminal GST; dsDNA, one strand shown. The essentials:
(§1)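 In yeast, human transcription factors were expressed with a GST fusion, then pulled down on glutathione beads and given DNA barcodes. Pooled with a tag-only sample, they were exposed to 200 nmole of a 16-mer random double-stranded DNA library (Tris/NaCl/DTT/glycerol buffer, room temperature, 30 min), washed, crosslinked with 0.1% formaldehyde, proximity-ligated using BsaI/T4 ligase for 1 h at 37 °C, PCR-amplified and read on an Illumina NextSeq500. Each hexamer's frequency of reads for a factor, divided by the matching frequency for the tag-only sample, gives the binding signal.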

The target of the next test is T2, ELK1 (Homo sapiens, UniProt P19419 1-428).
T2 sequence: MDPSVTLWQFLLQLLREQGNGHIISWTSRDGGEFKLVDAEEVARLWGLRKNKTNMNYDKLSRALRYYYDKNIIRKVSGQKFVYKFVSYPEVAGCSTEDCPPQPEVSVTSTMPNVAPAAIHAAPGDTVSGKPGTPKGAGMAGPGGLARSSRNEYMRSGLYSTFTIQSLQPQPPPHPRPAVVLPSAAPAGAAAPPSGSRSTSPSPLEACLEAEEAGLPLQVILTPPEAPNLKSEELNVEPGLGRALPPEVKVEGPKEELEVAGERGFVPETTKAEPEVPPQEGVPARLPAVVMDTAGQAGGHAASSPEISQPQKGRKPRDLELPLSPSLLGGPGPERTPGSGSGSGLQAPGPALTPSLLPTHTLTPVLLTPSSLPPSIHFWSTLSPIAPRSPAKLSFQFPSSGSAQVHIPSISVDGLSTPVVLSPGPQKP
The conditions noted are these: protein: recombinant; tags: N-terminal GST; dsDNA, one strand shown. In a few lines:
as §1

The next test has as its target T3, GABPA (Homo sapiens, UniProt Q06546 1-454).
T3 sequence: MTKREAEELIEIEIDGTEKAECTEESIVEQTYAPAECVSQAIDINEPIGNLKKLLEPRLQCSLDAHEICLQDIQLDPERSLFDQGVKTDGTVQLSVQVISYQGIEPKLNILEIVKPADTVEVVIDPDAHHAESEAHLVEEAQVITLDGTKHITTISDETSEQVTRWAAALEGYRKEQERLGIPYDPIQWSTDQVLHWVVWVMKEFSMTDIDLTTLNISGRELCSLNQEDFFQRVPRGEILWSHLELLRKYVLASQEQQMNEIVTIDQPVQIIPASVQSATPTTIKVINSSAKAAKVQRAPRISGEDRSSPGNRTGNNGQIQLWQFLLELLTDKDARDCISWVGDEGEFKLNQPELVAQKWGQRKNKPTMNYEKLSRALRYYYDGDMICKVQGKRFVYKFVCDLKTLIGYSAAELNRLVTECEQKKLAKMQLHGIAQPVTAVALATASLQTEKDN
The conditions noted are these: protein: recombinant; tags: N-terminal GST; dsDNA, one strand shown. In a few lines: as §1

In another test the target is T4, ERG (Homo sapiens, UniProt P11308 1-479).
T4 sequence: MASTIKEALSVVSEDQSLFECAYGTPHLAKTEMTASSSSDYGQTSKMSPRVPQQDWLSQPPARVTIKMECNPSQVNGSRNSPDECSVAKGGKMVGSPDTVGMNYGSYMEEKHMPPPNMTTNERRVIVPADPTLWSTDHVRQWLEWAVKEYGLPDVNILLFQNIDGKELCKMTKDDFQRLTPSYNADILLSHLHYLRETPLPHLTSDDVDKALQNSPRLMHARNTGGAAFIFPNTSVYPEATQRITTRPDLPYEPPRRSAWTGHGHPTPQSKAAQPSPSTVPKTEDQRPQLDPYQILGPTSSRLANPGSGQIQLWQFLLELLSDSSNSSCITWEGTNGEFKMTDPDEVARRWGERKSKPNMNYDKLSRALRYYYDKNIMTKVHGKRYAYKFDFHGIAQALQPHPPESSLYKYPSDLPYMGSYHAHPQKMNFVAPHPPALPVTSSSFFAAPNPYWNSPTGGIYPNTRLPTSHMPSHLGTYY
Particulars: protein: recombinant; tags: N-terminal GST; dsDNA, one strand shown. The essentials: as §1

The target in the next test is ELF1 (Homo sapiens, UniProt P32519 1-619). The conditions noted are these: protein: recombinant; tags: N-terminal GST; dsDNA, one strand shown. In a few lines:
as §1

The next test concerns the target T5, EHF (Homo sapiens, UniProt Q9NZC4 1-300).
T5 sequence: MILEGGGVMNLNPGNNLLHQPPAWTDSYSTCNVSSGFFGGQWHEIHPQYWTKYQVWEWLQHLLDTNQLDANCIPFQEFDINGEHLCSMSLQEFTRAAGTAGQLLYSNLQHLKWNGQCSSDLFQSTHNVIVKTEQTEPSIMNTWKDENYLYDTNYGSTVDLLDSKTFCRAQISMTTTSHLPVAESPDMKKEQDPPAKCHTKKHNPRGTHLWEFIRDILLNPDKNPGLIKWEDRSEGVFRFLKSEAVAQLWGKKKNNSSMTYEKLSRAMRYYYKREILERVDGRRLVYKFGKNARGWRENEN
Particulars: protein: recombinant; tags: N-terminal GST; dsDNA, one strand shown. In a few lines:
as §1

In the next test the target is SPI1 (Homo sapiens, UniProt P17947 1-270). The conditions noted are these: protein: recombinant; tags: N-terminal GST; dsDNA, one strand shown. The essentials: as §1
A further test concerns the target SPIB (Homo sapiens, UniProt Q01892 1-262). The conditions noted are these: protein: recombinant; tags: N-terminal GST; dsDNA, one strand shown. The essentials: as §1
A further test deals with T6, ELK3 (Homo sapiens, UniProt P41970 1-407).
T6 sequence: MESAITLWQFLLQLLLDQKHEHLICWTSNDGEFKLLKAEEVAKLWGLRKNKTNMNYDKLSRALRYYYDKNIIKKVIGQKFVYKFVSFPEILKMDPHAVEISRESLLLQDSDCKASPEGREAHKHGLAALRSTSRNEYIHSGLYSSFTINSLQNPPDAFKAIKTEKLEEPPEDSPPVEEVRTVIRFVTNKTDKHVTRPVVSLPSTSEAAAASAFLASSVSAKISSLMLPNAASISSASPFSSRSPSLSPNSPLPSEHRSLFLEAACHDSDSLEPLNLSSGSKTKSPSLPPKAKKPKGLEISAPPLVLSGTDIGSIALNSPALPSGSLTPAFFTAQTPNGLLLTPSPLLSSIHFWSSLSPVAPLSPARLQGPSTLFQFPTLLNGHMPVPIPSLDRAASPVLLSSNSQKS
Particulars: protein: recombinant; tags: N-terminal GST; dsDNA, one strand shown. In a few lines:
as §1

The target of another test is T7, FEV (Homo sapiens, UniProt Q99581 1-238).
T7 sequence: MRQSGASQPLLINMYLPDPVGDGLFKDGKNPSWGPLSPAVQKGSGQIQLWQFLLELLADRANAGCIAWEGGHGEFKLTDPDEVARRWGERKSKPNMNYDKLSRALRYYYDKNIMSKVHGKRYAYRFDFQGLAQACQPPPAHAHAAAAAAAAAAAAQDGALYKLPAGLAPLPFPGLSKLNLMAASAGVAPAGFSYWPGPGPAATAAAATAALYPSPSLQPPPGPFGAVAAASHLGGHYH
The conditions noted are these: protein: recombinant; tags: N-terminal GST; dsDNA, one strand shown. The essentials: as §1

For a further test, the target named is ETV5 (Homo sapiens, UniProt P41161 1-510). The conditions noted are these: protein: recombinant; tags: N-terminal GST; dsDNA, one strand shown. The essentials:
as §1

The target of another test is HSF1 (Homo sapiens, UniProt Q00613 1-529). The conditions noted are these: protein: recombinant; tags: N-terminal GST; chain copies: 3; dsDNA, one strand shown. The essentials: as §1
Chain of HSF1 (Q00613 whole entry): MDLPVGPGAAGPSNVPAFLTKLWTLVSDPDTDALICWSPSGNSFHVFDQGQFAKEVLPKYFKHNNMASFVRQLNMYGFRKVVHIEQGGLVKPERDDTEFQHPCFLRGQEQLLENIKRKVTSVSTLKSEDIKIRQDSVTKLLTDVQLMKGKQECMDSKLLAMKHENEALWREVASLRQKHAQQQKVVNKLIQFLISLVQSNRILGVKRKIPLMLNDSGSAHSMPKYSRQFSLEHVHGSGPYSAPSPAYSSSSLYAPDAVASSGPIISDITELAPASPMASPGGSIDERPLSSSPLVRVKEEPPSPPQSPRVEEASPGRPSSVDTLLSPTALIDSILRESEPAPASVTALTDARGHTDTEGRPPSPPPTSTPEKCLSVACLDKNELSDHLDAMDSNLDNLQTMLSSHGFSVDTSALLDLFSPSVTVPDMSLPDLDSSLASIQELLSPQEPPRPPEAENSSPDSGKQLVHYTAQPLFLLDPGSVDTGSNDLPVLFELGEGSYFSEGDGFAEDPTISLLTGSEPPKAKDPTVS
The target of another test is T8, SPIC (Homo sapiens, UniProt Q8N5J4 1-248).
T8 sequence: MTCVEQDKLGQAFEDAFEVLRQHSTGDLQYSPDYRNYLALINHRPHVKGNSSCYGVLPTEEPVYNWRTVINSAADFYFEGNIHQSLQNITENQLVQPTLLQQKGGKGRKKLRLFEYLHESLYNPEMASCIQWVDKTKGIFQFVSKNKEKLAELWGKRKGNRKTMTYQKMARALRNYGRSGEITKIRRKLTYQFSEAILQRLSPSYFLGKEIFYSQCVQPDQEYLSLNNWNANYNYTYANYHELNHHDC
Particulars: protein: recombinant; tags: N-terminal GST; dsDNA, one strand shown. In a few lines:
as §1

Another test concerns the target ELF4 (Homo sapiens, UniProt Q99607 1-663). Particulars: protein: recombinant; tags: N-terminal GST; dsDNA, one strand shown. In a few lines:
as §1

The target of a further test is T9, ELK4 (Homo sapiens, UniProt P28324-2 1-405).
T9 sequence: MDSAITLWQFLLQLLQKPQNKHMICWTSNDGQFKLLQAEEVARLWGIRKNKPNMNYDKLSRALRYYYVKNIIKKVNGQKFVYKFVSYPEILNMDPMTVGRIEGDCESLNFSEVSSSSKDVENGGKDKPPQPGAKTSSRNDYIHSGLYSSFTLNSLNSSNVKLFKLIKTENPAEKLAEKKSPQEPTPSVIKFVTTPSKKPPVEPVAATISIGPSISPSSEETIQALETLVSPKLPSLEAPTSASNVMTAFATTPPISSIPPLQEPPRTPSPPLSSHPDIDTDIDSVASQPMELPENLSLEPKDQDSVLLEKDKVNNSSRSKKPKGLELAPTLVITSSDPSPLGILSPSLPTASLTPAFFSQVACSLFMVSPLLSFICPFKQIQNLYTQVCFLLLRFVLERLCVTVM
The conditions noted are these: protein: recombinant; tags: N-terminal GST; dsDNA, one strand shown. The essentials:
as §1

The target in the next test is T10, ETV2 (Homo sapiens, UniProt O00321 1-342).
T10 sequence: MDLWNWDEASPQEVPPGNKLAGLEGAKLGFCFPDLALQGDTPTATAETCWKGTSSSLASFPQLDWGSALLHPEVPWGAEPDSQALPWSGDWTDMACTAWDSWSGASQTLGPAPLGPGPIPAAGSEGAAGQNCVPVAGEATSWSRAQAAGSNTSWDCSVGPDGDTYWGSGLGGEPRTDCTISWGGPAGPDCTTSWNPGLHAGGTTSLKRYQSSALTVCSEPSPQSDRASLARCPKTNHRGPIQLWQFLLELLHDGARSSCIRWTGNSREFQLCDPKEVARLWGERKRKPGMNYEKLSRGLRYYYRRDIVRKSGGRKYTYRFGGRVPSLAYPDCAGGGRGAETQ
Particulars: protein: recombinant; tags: N-terminal GST; dsDNA, one strand shown. The essentials:
as §1

For another test, the target named is T11, ELF3 (Homo sapiens, UniProt P78545 1-371).
T11 sequence: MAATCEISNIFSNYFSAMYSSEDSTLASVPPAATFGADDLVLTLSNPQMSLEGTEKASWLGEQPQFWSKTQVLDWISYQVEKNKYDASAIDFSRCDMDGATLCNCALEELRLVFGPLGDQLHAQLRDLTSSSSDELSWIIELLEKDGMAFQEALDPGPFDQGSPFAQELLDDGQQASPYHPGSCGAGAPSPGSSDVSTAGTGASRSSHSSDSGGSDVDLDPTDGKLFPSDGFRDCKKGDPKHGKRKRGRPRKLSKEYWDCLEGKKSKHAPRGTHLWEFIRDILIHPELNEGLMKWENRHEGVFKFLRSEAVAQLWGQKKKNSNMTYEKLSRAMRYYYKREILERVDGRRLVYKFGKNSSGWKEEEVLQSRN
Particulars: protein: recombinant; tags: N-terminal GST; dsDNA, one strand shown. The essentials: as §1

Another test addresses CRX (Homo sapiens, UniProt O43186 1-299). The conditions noted are these: protein: recombinant; tags: N-terminal GST; dsDNA, one strand shown. The essentials:
as §1

The next test has as its target ETV1 (Homo sapiens, UniProt P50549 1-477). Particulars: protein: recombinant; tags: N-terminal GST; dsDNA, one strand shown. In a few lines: as §1

Chain of CRX (O43186 whole entry): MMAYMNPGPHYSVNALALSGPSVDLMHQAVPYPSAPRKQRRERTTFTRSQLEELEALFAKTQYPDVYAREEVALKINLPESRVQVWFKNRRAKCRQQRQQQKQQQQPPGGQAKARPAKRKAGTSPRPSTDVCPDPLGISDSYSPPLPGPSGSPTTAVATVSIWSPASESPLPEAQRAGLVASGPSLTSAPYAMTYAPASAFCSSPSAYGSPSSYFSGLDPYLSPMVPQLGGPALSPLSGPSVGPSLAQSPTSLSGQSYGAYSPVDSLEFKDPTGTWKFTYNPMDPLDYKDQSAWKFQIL
Chain of ELF1 (P32519 whole entry): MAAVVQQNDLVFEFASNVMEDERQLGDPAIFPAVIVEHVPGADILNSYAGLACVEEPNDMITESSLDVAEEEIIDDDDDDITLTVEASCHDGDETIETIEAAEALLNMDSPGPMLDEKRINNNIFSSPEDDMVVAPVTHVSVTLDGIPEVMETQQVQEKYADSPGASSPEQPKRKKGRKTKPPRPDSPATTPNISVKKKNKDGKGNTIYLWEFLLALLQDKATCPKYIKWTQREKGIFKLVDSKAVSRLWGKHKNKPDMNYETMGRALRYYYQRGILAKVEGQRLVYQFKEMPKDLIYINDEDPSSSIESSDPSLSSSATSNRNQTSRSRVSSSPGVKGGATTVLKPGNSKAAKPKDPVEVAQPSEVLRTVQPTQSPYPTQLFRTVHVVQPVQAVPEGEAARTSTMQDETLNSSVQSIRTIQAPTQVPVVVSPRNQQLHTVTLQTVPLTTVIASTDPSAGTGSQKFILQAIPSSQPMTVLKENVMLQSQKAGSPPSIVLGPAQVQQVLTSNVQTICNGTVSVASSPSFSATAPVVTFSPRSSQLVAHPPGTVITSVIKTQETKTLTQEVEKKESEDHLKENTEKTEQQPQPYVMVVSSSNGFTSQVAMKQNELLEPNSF
Chain of ETV5 (P41161 whole entry): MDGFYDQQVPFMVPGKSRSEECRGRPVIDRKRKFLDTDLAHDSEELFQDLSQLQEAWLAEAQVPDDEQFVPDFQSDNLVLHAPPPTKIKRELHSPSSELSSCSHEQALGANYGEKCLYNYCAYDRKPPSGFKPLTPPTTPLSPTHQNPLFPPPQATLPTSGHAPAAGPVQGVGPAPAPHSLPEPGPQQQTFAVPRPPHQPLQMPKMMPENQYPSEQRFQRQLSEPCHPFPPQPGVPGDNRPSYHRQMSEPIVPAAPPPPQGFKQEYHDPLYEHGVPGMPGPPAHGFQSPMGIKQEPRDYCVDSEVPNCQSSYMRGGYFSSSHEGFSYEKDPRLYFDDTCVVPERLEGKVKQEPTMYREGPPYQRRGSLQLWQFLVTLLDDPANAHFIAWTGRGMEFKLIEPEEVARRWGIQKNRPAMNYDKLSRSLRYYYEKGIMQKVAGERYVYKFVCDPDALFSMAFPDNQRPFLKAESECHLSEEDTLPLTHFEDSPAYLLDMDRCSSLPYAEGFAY
Chain of ETV1 (P50549 whole entry): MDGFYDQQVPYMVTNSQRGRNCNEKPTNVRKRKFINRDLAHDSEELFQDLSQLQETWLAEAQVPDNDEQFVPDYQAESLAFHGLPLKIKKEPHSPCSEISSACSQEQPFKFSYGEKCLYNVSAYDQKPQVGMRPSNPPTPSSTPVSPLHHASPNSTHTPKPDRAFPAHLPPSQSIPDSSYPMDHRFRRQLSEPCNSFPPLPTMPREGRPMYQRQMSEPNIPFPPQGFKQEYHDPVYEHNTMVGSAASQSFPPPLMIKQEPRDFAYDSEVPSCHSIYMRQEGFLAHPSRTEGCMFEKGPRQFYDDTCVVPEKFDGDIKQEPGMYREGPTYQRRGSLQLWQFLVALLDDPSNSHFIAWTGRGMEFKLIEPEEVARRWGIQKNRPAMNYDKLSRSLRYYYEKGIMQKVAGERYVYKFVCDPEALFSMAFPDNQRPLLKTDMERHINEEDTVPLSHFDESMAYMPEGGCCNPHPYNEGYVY
Chain of SPIB (Q01892 whole entry): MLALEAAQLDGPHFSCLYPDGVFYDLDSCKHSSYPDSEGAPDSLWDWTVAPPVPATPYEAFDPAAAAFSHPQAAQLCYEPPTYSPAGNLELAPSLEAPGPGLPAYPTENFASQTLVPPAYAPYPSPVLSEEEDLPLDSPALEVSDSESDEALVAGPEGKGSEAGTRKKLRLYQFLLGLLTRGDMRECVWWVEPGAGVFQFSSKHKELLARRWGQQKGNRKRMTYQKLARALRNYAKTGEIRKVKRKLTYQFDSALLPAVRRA
Chain of ELF4 (Q99607 whole entry): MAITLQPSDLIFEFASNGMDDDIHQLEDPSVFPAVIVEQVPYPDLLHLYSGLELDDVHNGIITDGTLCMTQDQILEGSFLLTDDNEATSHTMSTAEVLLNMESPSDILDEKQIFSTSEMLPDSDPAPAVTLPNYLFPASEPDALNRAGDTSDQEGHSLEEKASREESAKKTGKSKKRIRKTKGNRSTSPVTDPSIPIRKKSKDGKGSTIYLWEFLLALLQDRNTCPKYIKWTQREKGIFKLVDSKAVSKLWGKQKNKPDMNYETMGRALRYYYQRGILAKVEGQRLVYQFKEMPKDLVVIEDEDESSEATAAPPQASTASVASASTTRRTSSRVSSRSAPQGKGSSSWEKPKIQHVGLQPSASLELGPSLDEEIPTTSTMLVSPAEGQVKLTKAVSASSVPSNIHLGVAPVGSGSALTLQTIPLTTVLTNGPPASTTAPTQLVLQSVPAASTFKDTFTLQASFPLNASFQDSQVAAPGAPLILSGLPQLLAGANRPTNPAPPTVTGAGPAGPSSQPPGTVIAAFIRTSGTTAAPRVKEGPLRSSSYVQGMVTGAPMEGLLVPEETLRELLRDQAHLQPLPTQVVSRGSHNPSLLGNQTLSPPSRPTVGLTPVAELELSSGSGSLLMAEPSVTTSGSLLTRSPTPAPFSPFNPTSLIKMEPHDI

As to TTGTAG, the binding signal with FLI1 is 1.13 fold enrichment (6-mer frequency, TF over GST control); in the test with ELK1, 1.19 fold enrichment (6-mer frequency, TF over GST control); with GABPA, 1.12 fold enrichment (6-mer frequency, TF over GST control); in the test with ERG it was 1.12 fold enrichment (6-mer frequency, TF over GST control); with ELF1, 1.14 fold enrichment (6-mer frequency, TF over GST control); with EHF it was 1.11 fold enrichment (6-mer frequency, TF over GST control). Moreover, the binding signal in the test with SPI1 was 1.07 fold enrichment (6-mer frequency, TF over GST control); with SPIB, 1.23 fold enrichment (6-mer frequency, TF over GST control); with ELK3, 1.2 fold enrichment (6-mer frequency, TF over GST control); in the test with FEV it was 1.02 fold enrichment (6-mer frequency, TF over GST control); with ETV5 it was 1.1 fold enrichment (6-mer frequency, TF over GST control); with HSF1, 1.23 fold enrichment (6-mer frequency, TF over GST control). Moreover, the binding signal with SPIC was 1.02 fold enrichment (6-mer frequency, TF over GST control); in the test with ELF4, 1.2 fold enrichment (6-mer frequency, TF over GST control); in the test with ELK4, 1.31 fold enrichment (6-mer frequency, TF over GST control); in the test with ETV2, 1.15 fold enrichment (6-mer frequency, TF over GST control); in the test with ELF3, 1.03 fold enrichment (6-mer frequency, TF over GST control); in the test with CRX it was 1.13 fold enrichment (6-mer frequency, TF over GST control). For the same sequence, the binding signal in the test with ETV1 was 1.25 fold enrichment (6-mer frequency, TF over GST control).
